Read-out in test [1]: Plasminogen activator inhibitor-1 (PAI1), SERPINE1 (gene 5054)
The test is described as follows: BSK_MyoF_PAI1: BioMAP Diversity Plus: MyoF Assay for Plasminogen activator inhibitor-1 (PAI1) Biomarker Activity (AID 2284256).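 For outcome: PAI-1 read 24 h after compound addition.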 Conditions: primary human lung fibroblasts. In short, it runs like this: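 Primary human lung fibroblasts are dosed and incubated 24 h. PAI-1 is then measured by ELISA, while parallel cultures undergo SRB staining for overt cytotoxicity. Increases over DMSO define activity.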

Read-out in test [2]: Interleukin-8 (IL8), CXCL8 (gene 3576)
The test is described as follows: BSK_MyoF_IL8: BioMAP Diversity Plus: MyoF Assay for Interleukin-8 (IL8) Biomarker Activity (AID 2284261). Conditions: primary human lung fibroblasts. In short, it runs like this: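 IL-8 levels were measured by ELISA in human lung fibroblasts harvested 24 h after compound addition. Responses were analysed as gain of signal over the DMSO baseline.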

Read-out in the next test: Decorin, DCN (gene 1634)
The test is described as follows: BSK_MyoF_Decorin: BioMAP Diversity Plus: MyoF Assay for Decorin Biomarker Activity (AID 2284265). The conditions noted are these: primary human lung fibroblasts. In a few lines:
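Compound is added to lung fibroblast cultures; cells incubate 24 h; decorin is then measured by ELISA; the response is analysed upward against DMSO controls.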

Read-out in test [3]: Matrix Metallopeptidase 1 (MMP1), MMP1 (gene 4312)
The test is described as follows: BSK_MyoF_MMP1: BioMAP Diversity Plus: MyoF Assay for Matrix Metallopeptidase 1 (MMP1) Biomarker Activity (AID 2284268). The conditions noted are these: primary human lung fibroblasts. In short, it runs like this: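 Lung fibroblast cultures were dosed with test chemicals and, after 24 h, MMP1 levels were measured by ELISA; responses were referenced to DMSO and analysed for increases.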

Read-out in test [4]: TIMP metallopeptidase inhibitor 1 (TIMP1), TIMP1 (gene 7076)
The test is described as follows: BSK_MyoF_TIMP1: BioMAP Diversity Plus: MyoF Assay for TIMP metallopeptidase inhibitor 1 (TIMP1) Biomarker Activity (AID 2284269). The conditions noted are these: primary human lung fibroblasts. In short, it runs like this: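 ELISA read-out of TIMP-1 from primary human lung fibroblast cultures 24 h after compound dosing; gain of signal relative to DMSO vehicle baseline defines activity.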

Read-out in test [5]: Interleukin-8 (IL8), CXCL8 (gene 3576)
The test is described as follows: BSK_KF3CT_IL8: BioMAP Diversity Plus: KF3CT Assay for Interleukin-8 (IL8) Biomarker Activity (AID 2284254). The conditions noted are these: primary human keratinocytes with fibroblasts. In a few lines: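 Chemicals were added to co-cultured human keratinocytes and foreskin fibroblasts, incubated 24 h, then IL-8 was quantified by ELISA. Cytotoxicity was tracked by sulforhodamine B total-protein staining in parallel cultures.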

Read-out in test [6]: Macrophage Inflammatory Protein-1 Alpha (MIP1a), CCL3 (gene 6348)
The test is described as follows: BSK_IMphg_MIP1a: BioMAP Diversity Plus: IMphg Assay for Macrophage Inflammatory Protein-1 Alpha (MIP1a) Biomarker Activity (AID 2284255). The conditions noted are these: primary human endothelial cells with macrophages. In a few lines: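 Co-culture of human venular endothelial cells and macrophages exposed to compounds for 24 h; MIP-1a measured by ELISA relative to DMSO. Cytotoxicity assessed in parallel cultures by sulforhodamine B total-protein staining at 560 nm.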

Read-out in another test: CD69, CD69 (gene 969)
The test is described as follows: BSK_IMphg_CD69: BioMAP Diversity Plus: IMphg Assay for CD69 Biomarker Activity (AID 2284257). Conditions: primary human endothelial cells with macrophages. In a few lines:
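Human venular endothelial cells co-cultured with macrophages; CD69 quantified by ELISA 24 h after compound addition. Activity fitted in the positive direction relative to DMSO baseline; cytotoxicity tracked in parallel cultures via SRB total-protein staining.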

Read-out in test [7]: Eotaxin 3, CCL26 (gene 10344)
The test is described as follows: BSK_BF4T_Eotaxin3: BioMAP Diversity Plus: BF4T Assay for Eotaxin 3 Biomarker Activity (AID 2284258). The conditions noted are these: primary human bronchial epithelial cells with fibroblasts. In a few lines: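 Co-culture of human bronchial epithelial cells and dermal fibroblasts, exposed to chemicals for 24 h versus DMSO. Eotaxin-3 quantified by ELISA; cytotoxicity checked in parallel cultures by sulforhodamine B total-protein staining.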

Read-out in test [8]: Monocyte Chemoattractant Protein-1 (MCP1), CCL2 (gene 6347)
The test is described as follows: BSK_BF4T_MCP1: BioMAP Diversity Plus: BF4T Assay for Monocyte Chemoattractant Protein-1 (MCP1) Biomarker Activity (AID 2284259). The conditions noted are these: primary human bronchial epithelial cells with fibroblasts. In short, it runs like this: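 Co-culture of bronchial epithelial cells and dermal fibroblasts dosed with chemical; MCP-1 measured by ELISA 24 h later. Activity fitted in positive direction versus DMSO; cytotoxicity checked by SRB staining in parallel cultures.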

Read-out in test [9]: Intercellular Adhesion Molecule 1 (ICAM1), ICAM1 (gene 3383)
The test is described as follows: BSK_BF4T_ICAM1: BioMAP Diversity Plus: BF4T Assay for Intercellular Adhesion Molecule 1 (ICAM1) Biomarker Activity (AID 2284260). Conditions: primary human bronchial epithelial cells with fibroblasts. In a few lines: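 Co-culture of human bronchial epithelial cells and dermal fibroblasts exposed 24 h to chemical; cell-surface ICAM-1 quantified by ELISA. Parallel SRB total-protein staining assessed cytotoxicity; activity fitted relative to DMSO.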

Read-out in another test: CD90, THY1 (gene 7070)
The test is described as follows: BSK_BF4T_CD90: BioMAP Diversity Plus: BF4T Assay for CD90 Biomarker Activity (AID 2284262). Conditions: primary human bronchial epithelial cells with fibroblasts. In short, it runs like this:
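Co-culture of human bronchial epithelial cells and dermal fibroblasts, 24 h compound exposure. Cell-surface CD90 measured by ELISA relative to DMSO; parallel SRB total-protein staining for cytotoxicity.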

Read-out in test [10]: Interleukin-8 (IL8), CXCL8 (gene 3576)
The test is described as follows: BSK_BF4T_IL8: BioMAP Diversity Plus: BF4T Assay for Interleukin-8 (IL8) Biomarker Activity (AID 2284263). The conditions noted are these: primary human bronchial epithelial cells with fibroblasts. In a few lines: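 Human bronchial epithelial cells with dermal fibroblasts co-culture; IL-8 measured by ELISA 24 hours after dosing, fitted vs DMSO. Cytotoxicity tracked in parallel cultures by SRB total-protein staining.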

Read-out in test [11]: Interleukin-1 alpha (IL1a), IL1A (gene 3552)
The test is described as follows: BSK_BF4T_IL1a: BioMAP Diversity Plus: BF4T Assay for Interleukin-1 alpha (IL1a) Biomarker Activity (AID 2284264). The conditions noted are these: primary human bronchial epithelial cells with fibroblasts. In a few lines: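 Human bronchial epithelial cells co-cultured with dermal fibroblasts, dosed and read at 24 h. Secreted/surface IL-1α quantified by ELISA; gain-of-signal fitted relative to DMSO baseline. Parallel SRB total-protein staining tracked cytotoxicity.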

Read-out in another test: KRT18 (gene 3875)
The test is described as follows: BSK_BF4T_Keratin818: BioMAP Diversity Plus: BF4T Assay for Keratin 818 Biomarker Activity (AID 2284266). Conditions: primary human bronchial epithelial cells with fibroblasts. In a few lines:
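Co-culture of human bronchial epithelial cells and dermal fibroblasts, chemical exposure 24 h. Keratin 8/18 measured by ELISA; positive-direction fit vs DMSO. SRB total protein run in parallel cultures for cytotoxicity.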

Read-out in test [12]: Matrix Metallopeptidase 1 (MMP1), MMP1 (gene 4312)
The test is described as follows: BSK_BF4T_MMP1: BioMAP Diversity Plus: BF4T Assay for Matrix Metallopeptidase 1 (MMP1) Biomarker Activity (AID 2284270). Conditions: primary human bronchial epithelial cells with fibroblasts. In a few lines: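 Co-culture of human bronchial epithelial cells and dermal fibroblasts; MMP-1 levels measured by ELISA 24 hours after chemical dosing, relative to DMSO. Cytotoxicity checked in parallel cultures by SRB total-protein staining.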

Read-out in test [13]: Matrix Metallopeptidase 3 (MMP3), MMP3 (gene 4314)
The test is described as follows: BSK_BF4T_MMP3: BioMAP Diversity Plus: BF4T Assay for Matrix Metallopeptidase 3 (MMP3) Biomarker Activity (AID 2284271). Conditions: primary human bronchial epithelial cells with fibroblasts. In a few lines:
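Co-culture of human bronchial epithelial cells and dermal fibroblasts dosed 24 h; MMP-3 measured by ELISA, positive-direction fit versus DMSO. Cytotoxicity tracked by SRB total-protein staining (560 nm) in parallel cultures.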

Read-out in test [14]: Tissue plasminogen activator (tPA), PLAT (gene 5327)
The test is described as follows: BSK_BF4T_tPA: BioMAP Diversity Plus: BF4T Assay for Tissue plasminogen activator (tPA) Biomarker Activity (AID 2284272). Conditions: primary human bronchial epithelial cells with fibroblasts. In a few lines: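 tPA level quantified by ELISA at 24 h post-treatment in bronchial epithelial/dermal fibroblast co-cultures, gain of signal scored against DMSO baseline. Parallel cultures stained with 0.1% SRB (560 nm) to flag overt cytotoxicity.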

Test [15] in a line: BSK_BF4T_SRB: Viability Assessment in the BioMAP Diversity Plus: BF4T Assay (AID 2284274). The conditions noted are these: primary human bronchial epithelial cells with fibroblasts. In short, it runs like this: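 Co-culture of human bronchial epithelial cells and dermal fibroblasts (BioMAP BF4T) exposed 24 h. Total protein by sulforhodamine B staining (0.1% SRB after 10% TCA fixation, 560 nm) in parallel cultures; fitted vs DMSO.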

Read-out in test [16]: urokinase Plasminogen Activator (uPA), PLAU (gene 5328)
The test is described as follows: BSK_BF4T_uPA: BioMAP Diversity Plus: BF4T Assay for urokinase Plasminogen Activator (uPA) Biomarker Activity (AID 2284275). Conditions: primary human bronchial epithelial cells with fibroblasts. In short, it runs like this: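 Co-culture of human bronchial epithelial cells and dermal fibroblasts; uPA quantified by ELISA 24 hours after dosing, fitted relative to DMSO. Parallel SRB total-protein staining assessed overt cytotoxicity.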

Molecules are shown by their SMILES. Where “and” joins values, the source holds several entries; their conditions need not be identical. Identical values can stand only once. Where a structure was tested more than once in an assay, its records may differ in their call. Calls of active or inactive are those of the source. Rule for the calls: active = hit-call score of the fitted dose curve at least 0.9, where 1 is the maximum; inactive = score below 0.9.

Take `NC(=NCCCCCCN=C(N)/N=C(\N)Nc1ccc(Cl)cc1)/N=C(\N)Nc1ccc(Cl)cc1`: the AC50 in [1] was 4.43 µM (active); in [2], 5.05 µM (active); in the test with Decorin, DCN (gene 1634), 9.05 µM (active); in test [3], 9 µM (active); in test [4], 4.84 µM (active).

On to `Oc1ccc(Cc2ccccc2O)cc1`, for which, in test [5], the result was inactive.

`CCCCCCCCCCCC`: the AC50 in test [5] was 20 µM (active) and 27.3 µM (active).

Turning to `Oc1c(Cl)cc(Cl)cc1Sc1cc(Cl)cc(Cl)c1O`, in test [5], the outcome was inactive.

With `O=P(O)(O)CCC(F)(F)C(F)(F)C(F)(F)C(F)(F)C(F)(F)C(F)(F)F`, the outcome in test [5] is “inactive”; in test [6] it was “inactive”; in test [1], “inactive”; with CD69, CD69 (gene 969), “inactive”; in test [7] it was “inactive”; in [8] it was “inactive”. For the same compound, the outcome was “inactive” in [9]; “inactive” in test [2]; “inactive” in the test with CD90, THY1 (gene 7070); “inactive” in test [10]; “inactive” in [11]; “inactive” in the test with Decorin, DCN (gene 1634). For the same compound, the outcome (with KRT18 (gene 3875); in [3]; in test [4]; in test [12]; in test [13]; in [14]) was inactive. Besides, the result in test [15] and in test [16] was inactive. For the same compound, in test [14], the AC50 is 14.6 µM (active).

On to `O=P(O)(O)CCC(F)(F)C(F)(F)C(F)(F)C(F)(F)C(F)(F)C(F)(F)C(F)(F)C(F)(F)F`, for which the outcome is “inactive” in test [5]; “inactive” in [6]; “inactive” in test [1]; “inactive” with CD69, CD69 (gene 969); “inactive” in test [7]; “inactive” in [8]. Also, the outcome in test [9] is “inactive”; in [2], “inactive”; with CD90, THY1 (gene 7070) it was “inactive”; in [10] it was “inactive”; in test [11], “inactive”; with Decorin, DCN (gene 1634) it was “inactive”. Moreover, the outcome (in the test with KRT18 (gene 3875); in test [3]; in test [4]; in test [12]; in [13]; in [14]) was inactive. Further, the outcome in [15] and in [16] was inactive. The AC50 was 8.05 µM (active) in test [7] and 19.2 µM (active) in test [14].

For `O=C(O)CCC(F)(F)C(F)(F)C(F)(F)C(F)(F)C(F)(F)C(F)(F)F`, the outcome is “inactive” in [5]; “inactive” in [6]; “inactive” in [1]; “inactive” in the test with CD69, CD69 (gene 969); “inactive” in test [7]; “inactive” in [8]. In addition, the outcome in test [9] is “inactive”; in test [2], “inactive”; in the test with CD90, THY1 (gene 7070), “inactive”; in [10], “inactive”; in test [11] it was “inactive”; in the test with Decorin, DCN (gene 1634) it was “inactive”. The result (with KRT18 (gene 3875); in test [3]; in [4]; in test [12]; in [13]; in [14]) was inactive. Moreover, the result in [15] and in [16] was inactive. Further, the AC50 in test [6] is 7.18 µM (active) and 19.2 µM (active); with CD69, CD69 (gene 969), 13.6 µM (active); in [7], 2.88 µM (active).

On to `COc1cc(OC)nc(NC(=O)NS(=O)(=O)Nc2ccccc2C(=O)N(C)C)n1`, for which the outcome in test [1] was “inactive”; in [2], “inactive”; with Decorin, DCN (gene 1634), “inactive”; in test [3], “inactive”; in test [4], “inactive”.

As to `COCN(COC)c1nc(N(COC)COC)nc(N(COC)COC)n1`, the outcome in test [1] is “inactive”; in [2], “inactive”; with Decorin, DCN (gene 1634) it was “inactive”; in test [3] it was “inactive”; in test [4], “inactive”.

On to `COc1cccc(O)c1`, for which the outcome in [1] was “inactive”; in test [2], “inactive”; with Decorin, DCN (gene 1634) it was “inactive”; in test [3], “inactive”; in [4], “inactive”.

These data come from PubChem BioAssay (EPA / NIEHS).
